Screens as filed in PubChem.
WRN helicase inh-1 – blocks human WRN helicase | Q14191 | WRN helicase unwinding, fluorescent forked duplex, kinetic | Potency, µM (highest dose often 114 µM), for inactives: top-dose activity change, negative = inhibition, usual class: inhibitors | hit rate 0.46% among 360,000 | AID 651768; note: % is set by controls: 0 for no effect and ±100 for the full control effect; nearly all actives have a fitted effect of over 55% in size
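WRN at 20 nM final was preincubated with compound for 15 min at room temperature; reaction started with 100 nM forked duplex oligonucleotide carrying fluorophore and quencher plus 2 mM ATP (final). Unwinding followed kinetically by red fluorescence (ex 525/em 598 nm).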
Pol beta inh – inhibitors of human DNA polymerase beta | hit rate 1.3% among 340,000 | P06746 | Pol beta primer extension/strand displacement, fluorescence kinetic | Potency, µM (titrated, usually from 114 µM), for the others: top-dose activity change, negative = inhibition, usual class: inhibitors; note: % is set by controls: 0 for no effect and ±100 for the full control effect
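Enzyme-only controls used 10 nM Pol beta; buffer lacking enzyme served as negative control. Compound preincubated 15 min, then 50 nM substrate added; 0 and 10 min reads at room temperature.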
Pol eta inh-1 – blocks human DNA polymerase eta activity; AID 588591; Q9Y253; Potency, µM (top dose mostly 114 µM), without a hit: at the top dose activity change, negative = inhibition, hits mostly inhibitors; recombinant Pol eta, fluorescent DNA replication assay; hit rate 1.2% among 390,000; note: % is set by controls: 0 for no effect and ±100 for the full control effect
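Pol eta at 10 nM preincubated with compounds 15 min at room temperature; reaction started with fluorescent substrate (50 nM final) and read kinetically at 0 and 10 min.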
Pol kappa inh-1 – DNA polymerase kappa (human) inhibition. Q9UBT6. purified Pol kappa, fluorescent DNA synthesis assay, 10 min. Potency, µM (highest dose often 107 µM), inactives show top-dose activity, negative = inhibition, most hits filed as inhibitors. hit rate 0.53% among 400,000; note: % is set by controls: 0 for no effect and ±100 for the full control effect
Target sequence (Q9UBT6 whole entry, looked up): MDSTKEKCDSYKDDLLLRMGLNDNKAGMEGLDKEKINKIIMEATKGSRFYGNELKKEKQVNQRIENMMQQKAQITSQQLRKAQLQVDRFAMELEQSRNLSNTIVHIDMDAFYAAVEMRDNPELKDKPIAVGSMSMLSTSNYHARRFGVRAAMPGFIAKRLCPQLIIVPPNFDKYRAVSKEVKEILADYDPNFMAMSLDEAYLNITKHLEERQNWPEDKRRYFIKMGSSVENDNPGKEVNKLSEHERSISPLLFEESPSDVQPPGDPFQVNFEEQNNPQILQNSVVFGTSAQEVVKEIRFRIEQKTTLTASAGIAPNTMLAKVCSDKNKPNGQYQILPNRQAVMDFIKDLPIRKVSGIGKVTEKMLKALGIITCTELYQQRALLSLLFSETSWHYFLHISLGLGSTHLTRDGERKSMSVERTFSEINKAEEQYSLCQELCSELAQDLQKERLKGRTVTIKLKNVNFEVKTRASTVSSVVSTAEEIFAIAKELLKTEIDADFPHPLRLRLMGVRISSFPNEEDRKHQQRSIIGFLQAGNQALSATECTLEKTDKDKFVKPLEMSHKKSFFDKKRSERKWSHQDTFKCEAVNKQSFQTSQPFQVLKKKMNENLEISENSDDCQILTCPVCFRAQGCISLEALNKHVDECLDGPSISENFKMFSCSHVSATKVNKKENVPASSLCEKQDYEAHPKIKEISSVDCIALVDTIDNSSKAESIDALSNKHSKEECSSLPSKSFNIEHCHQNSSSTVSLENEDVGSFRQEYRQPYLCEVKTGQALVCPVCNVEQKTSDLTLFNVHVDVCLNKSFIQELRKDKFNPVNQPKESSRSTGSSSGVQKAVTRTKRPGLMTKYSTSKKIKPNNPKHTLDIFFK
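50 nM final substrate added after 15 min RT preincubation of 10 nM Pol kappa with compound; fluorescence read at 0 and 10 min.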
L3MBTL1 inh – L3MBTL1 (human) inhibition. Q9Y468. AlphaScreen L3MBTL1–H3K9me1 peptide binding. Potency, µM (doses to about 57.1 µM), for inactives: at the highest dose activity, negative = inhibition, usual class: inhibitors. hit rate 0.66% among 230,000. AID 485360; note: % is set by controls: 0 for no effect and ±100 for the full control effect; nearly all actives have a fitted effect of over 60% in size
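Read-out is AlphaScreen signal from streptavidin donor and nickel chelate acceptor beads (10 ug/mL final each) bridging L3MBTL1 (50 nM) and biotinylated K9-monomethylated H3(1-15) peptide (75 nM), after 30 min compound exposure at room temperature.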
POLI inh – inhibitors of human DNA polymerase iota; Q9UNA4; Pol iota fluorescent replication assay, 10 min; Potency, µM (titrated, usually from 115 µM), inactives show at the highest dose activity, negative = inhibition, hits mostly inhibitors; hit rate 1% among 390,000; AID 588590
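Pol iota at 10 nM preincubated 15 min with compounds at room temperature; reaction started with fluorescent substrate, 50 nM final. Fluorescence read kinetically at 0 and 10 min; buffer-only wells as negative control.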
PGK validate – TbPGK inhibition, hit validation | shares compounds with Pol kappa inh-1 | TbPGK coupled GAPDH assay, Kinase-Glo luminescence | Potency, µM (series often up to 57.5 µM), for the others: top-dose activity change, negative = inhibition, hits mostly inhibitors | hit rate 79% among 500; note: % is set by controls: 0 for no effect and ±100 for the full control effect; nearly all actives have a fitted effect of over 65% in size
POLI cherry-pick – Inhibitors of human DNA polymerase iota, confirmation; shares compounds with Pol kappa inh-1; Pol iota primer extension, TAMRA/BHQ fluorescence; Potency, µM, most hits filed as inhibitors; hit rate 77% among 1,500
Pol kappa inh-2 – Pol kappa (human) inhibition, cherry-pick confirmation. Potency, µM, hits mostly inhibitors. hit rate 76% among 920. AID 720501. purified Pol-kappa, fluorescent strand-displacement substrate. shares compounds with Pol eta inh-1
Pol eta inh-2 – Pol eta (human) inhibition, cherry-pick confirmation; shares compounds with Pol eta inh-1; hit rate 64% among 2,600; Potency, µM, usual class: inhibitors; Pol eta primer extension, TAMRA/BHQ fluorescence, 10 min
WRN helicase inh-2 – confirmation of human WRN helicase inhibitors; WRN helicase DNA unwinding, fluorescence kinetic; hit rate 63% among 610; shares compounds with WRN helicase inh-1; AID 720497; Potency, µM (highest dose often 57.1 µM), for the others: at the highest dose activity, negative = inhibition, usual class: inhibitors; note: nearly all actives have a fitted effect of over 65% in size
TO displacement – counter-screen for WRN helicase inhibitors: DNA binding; shares compounds with WRN helicase inh-1; hit rate 10% among 610; thiazole orange DNA binding displacement, fluorescence; Potency, µM (titrated, usually from 57.1 µM), without a hit: top-dose activity change, negative = inhibition, hits mostly inhibitors;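 note: drop in dye fluorescence marks compound binding to DNA; % is set by controls: 0 for no effect and ±100 for the full control effect; nearly all actives have a fitted effect of over 60% in size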
BLM helicase inh – blocks human BLM helicase in WRN counterscreen; shares compounds with WRN helicase inh-1; Recombinant BLM helicase DNA unwinding, red fluorescence; Potency, µM (titrated, usually from 57.1 µM), for the others: at the top dose activity change, negative = inhibition, most hits filed as inhibitors; hit rate 60% among 610; AID 720503; note: nearly all actives have a fitted effect of over 60% in size
Numbers without * were called inactive; ? = inconclusive; . = no result shown; [ ] = dose if it differs, or a comment. Only some compounds are listed: those with a hit (about 2.5% of all), similar ones and a draw of the others. Calls come from the whole dose curve; as a rule, active = well fitted curve in the direction sought with a large enough effect; inconclusive = small, poorly fitted or top-dose-only effect, or another doubt; inactive = no such curve, though single readings can be large; an effect the other way counts as inactive or inconclusive. Potency is the fitted concentration of half-maximal effect.

SMILES	WRN helicase inh-1	Pol beta inh	Pol eta inh-1	Pol kappa inh-1	L3MBTL1 inh	POLI inh	POLI cherry-pick	Pol eta inh-2	WRN helicase inh-2	TO displacement	BLM helicase inh	others
CCOC(=O)c1c(NC(=O)C2CCCO2)sc(C(=O)OC(C)(C)C)c1C (stereo not given)	-15.9%	12.6%	-3.7%	-6.3%	.	8.0%	.	.	.	.	.
NS(=O)(=O)c1ccc(CCNC(=O)c2ccc3nccnc3c2)cc1	31.6µM*	.	3.16µM*	31.6µM*	15.8µM*	20µM*	16.8*	12*	17.1µM*	?	7.64µM*	Pol kappa inh-2=4.23*
CCOC(=O)C1=C(C)N=c2s/c(=C/c3ccc(OCC(=O)O)c(OC)c3)c(=O)n2C1c1ccc(Cl)cc1 (stereo not given)	28.2µM*	.	20µM*	?	.	10µM*	15*	33.8*	12.1µM*	464.6%	7.64µM*	PGK validate=10.3µM*;Pol kappa inh-2=7.52*
O=C1CCCN1c1ccc(C(=O)N(Cc2nnc(-c3ccccc3Cl)o2)C2CC2)cc1	9.0%	.	-4.8%	-6.5%	2.2%	3.0%	.	.	.	.	.
CN1CCN(c2nc3c(c(=O)[nH]c(=O)n3C)n2CCCSc2nnnn2-c2ccccc2)CC1	1.8%	-2.8%	-22.5%	-2.0%	1.3%	157.3%	.	.	.	.	.
O=C(O)c1cccc(-n2cccc2/C=C2/NC(=O)N(c3ccc(Cl)cc3)C2=O)c1	3.16µM*	0.355µM*	0.708µM*	1.58µM*	0.794µM*	?	0.752*	1.35*	1.36µM*	?	0.171µM*	PGK validate=0.259µM*
CN1CCN(c2ccc(Nc3c4ccccc4nc4ccccc34)cc2)CC1	.	.	.	18.9µM*	.	.	42.3*	.	6.07µM*	7.64µM*	24.1µM*	Pol kappa inh-2=29.9*
COc1ccc2[nH]c(=O)c(-c3noc(-c4ccccc4)n3)cc2c1	?	-49.1%	?	2.5%	-10.4%	?	42.3*	67.5*	21.5µM*	45.1%	6.07µM*
c1ccc(-n2nnc3ccccc32)cc1	9.7%	5.9%	-5.2%	18.7%	.	29.9%	.	.	.	.	.
CCc1cc(C(=O)N=Nc2c(O)[nH]c3ccc([N+](=O)[O-])cc23)c2ccccc2n1	?	31.6µM*	50.1µM*	?	?	?	?	75.7*	19.2µM*	15.2µM*	17.1µM*
O=C(c1cccc(S(=O)(=O)N2CCc3ccccc32)c1)N1CCN(c2ccccc2)CC1	-10.1%	.	-5.9%	-5.9%	-8.6%	-5.4%	.	.	.	.	.
CCCCN(C)c1c(C)nc2ccc(C(=O)NCCc3c[nH]c4ccccc34)cn12	-2.2%[57.1 µM]	.	.	.	.	.	.	.	.	.	.
O=C(CCS(=O)(=O)c1ccccc1)Nc1ccc(-c2nc3ccccc3s2)c(O)c1	-1.9%	5.0%	-8.1%	-5.5%	-0.5%	10.8%	.	.	.	.	.
